Measurements reported in PubChem BioAssay (NCI).
About 83,000 compounds went through this panel and 20% of them were active in at least one assay; those are over-represented in the sample as a whole.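 Single-concentration screen, 48 h exposure, 96-well plates. Endpoint: percent growth. Below 10 = active.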 The source made the active and inactive calls.

Tests used:
Assay in all cases: NCI-60 one-dose screen, 48 h (100 = growth as untreated, 0 = no growth, -100 = all killed)
Details in all cases: 10 µM unless noted
DU-145 prostate = test system: DU-145 prostate
K-562 leukemia = test system: K-562 leukemia
MALME-3M melanoma = test system: MALME-3M melanoma
MDA-MB-231 breast = test system: MDA-MB-231 breast
RXF 393 renal = test system: RXF 393 renal
SF-268 CNS = test system: SF-268 CNS
SF-295 CNS = test system: SF-295 CNS
SF-539 CNS = test system: SF-539 CNS
UACC-257 melanoma = test system: UACC-257 melanoma
M14 melanoma = test system: M14 melanoma
HCT-15 colon = test system: HCT-15 colon
HT29 colon = test system: HT29 colon
SNB-75 CNS = test system: SNB-75 CNS
SNB-19 CNS = test system: SNB-19 CNS
PC-3 prostate = test system: PC-3 prostate
SK-MEL-5 melanoma = test system: SK-MEL-5 melanoma
UACC-62 melanoma = test system: UACC-62 melanoma
SK-MEL-28 melanoma = test system: SK-MEL-28 melanoma
LOX IMVI melanoma = test system: LOX IMVI melanoma
U251 CNS = test system: U251 CNS

Measured: growth

Oc1ccc(Cl)cc1Cc1cc(Cl)cc(Cl)c1O
inactive: DU-145 prostate 33.2% | MDA-MB-231 breast 69.2% | RXF 393 renal 74% | SF-268 CNS 42.3% | SF-539 CNS 19.8% | UACC-257 melanoma 74.1% | M14 melanoma 65.9% | HCT-15 colon 41.2% | HT29 colon 107% | SNB-75 CNS 60.5% | SNB-19 CNS 34.8% | SK-MEL-28 melanoma 31.2%
active: K-562 leukemia 5.3% | MALME-3M melanoma -19.5% | SF-295 CNS -15.1% | PC-3 prostate -0.0941% | SK-MEL-5 melanoma 5.53% | UACC-62 melanoma -9.82%

CCCCCCNC(=O)Oc1ccc(/C(=C(\C)c2ccc(Cl)cc2)c2ccc(OCCN(CC)CC)cc2)cc1
active: K-562 leukemia 2.67% | UACC-257 melanoma 6.29% | M14 melanoma -4.87% | HCT-15 colon 1.93% | HT29 colon -14.2%
inactive: DU-145 prostate 73.5% | MALME-3M melanoma 49.3% | MDA-MB-231 breast 65% | RXF 393 renal 49.7% | SF-268 CNS 62% | SF-295 CNS 84.9% | SF-539 CNS 72.3% | SNB-75 CNS 77.2% | SNB-19 CNS 74.5% | PC-3 prostate 56.7% | SK-MEL-5 melanoma 51.9% | UACC-62 melanoma 73.3% | LOX IMVI melanoma 44.2% | SK-MEL-28 melanoma 66%

CCOC(=O)c1c2c(n(-c3ccc(C#N)cc3)c1-c1ccccc1)C=CCC2
inactive: DU-145 prostate 102% | K-562 leukemia 70.7% | MALME-3M melanoma 103% | MDA-MB-231 breast 91.6% | RXF 393 renal 109% | SF-268 CNS 96.8% | SF-295 CNS 86.2% | SF-539 CNS 114% | UACC-257 melanoma 102% | M14 melanoma 93.5% | HCT-15 colon 76.9% | HT29 colon 68.2% | SNB-19 CNS 98.4% | U251 CNS 99.7% | PC-3 prostate 70.1% | SK-MEL-5 melanoma 92.8% | UACC-62 melanoma 75% | LOX IMVI melanoma 84% | SK-MEL-28 melanoma 102%

COc1c(B(O)O)cc(C)cc1-c1nc2ccc3[nH]ncc3c2c2c1CCCC2
inactive: DU-145 prostate 72.6% | K-562 leukemia 24.1% | MALME-3M melanoma 91.6% | MDA-MB-231 breast 23.4% | SF-268 CNS 50% | SF-295 CNS 53.1% | SF-539 CNS 12.5% | UACC-257 melanoma 102% | M14 melanoma 97.4% | HCT-15 colon 21.6% | HT29 colon 38.6% | SNB-19 CNS 74% | U251 CNS 60.6% | PC-3 prostate 61.9% | SK-MEL-5 melanoma 80.4% | UACC-62 melanoma 69.5% | LOX IMVI melanoma 30.7% | SK-MEL-28 melanoma 93.8%
active: RXF 393 renal -2.67%

C#C[C@]1(O)CC[C@H]2[C@@H]3CC=C4c5sc(Nc6cc(F)ccc6F)nc5CC[C@]4(C)[C@H]3CC[C@@]21C
active: DU-145 prostate -30.6% | K-562 leukemia 4.14% | MALME-3M melanoma -19.9% | MDA-MB-231 breast -20.6% | RXF 393 renal -58.5% | SF-268 CNS 0.557% | SF-295 CNS -41.9% | SF-539 CNS -88.7% | UACC-257 melanoma 0.483% | M14 melanoma -22.1% | HCT-15 colon -28.4% | HT29 colon 8.03% | SNB-19 CNS 6.38% | U251 CNS -15.2% | PC-3 prostate -8.02% | UACC-62 melanoma -36.2% | LOX IMVI melanoma -77.7% | SK-MEL-28 melanoma -44.9%
inactive: SK-MEL-5 melanoma 13.2%

COc1cc(C2CC(c3ccc(SC)cc3)=NN2C(C)=O)cc(OC)c1OC (centres undefined)
inactive: DU-145 prostate 91% | K-562 leukemia 31.1% | MALME-3M melanoma 59.6% | MDA-MB-231 breast 85.3% | RXF 393 renal 77.7% | SF-268 CNS 77.2% | SF-295 CNS 44.1% | SF-539 CNS 78.1% | UACC-257 melanoma 79.4% | M14 melanoma 44.3% | HCT-15 colon 47.5% | HT29 colon 21.9% | SNB-19 CNS 74.3% | U251 CNS 62.7% | PC-3 prostate 58.3% | SK-MEL-5 melanoma 70.2% | UACC-62 melanoma 57.9% | LOX IMVI melanoma 62.3% | SK-MEL-28 melanoma 75.3%

O=C(N=c1oc2ccccc2cc1-c1cc2ccccc2[nH]1)Nc1ccc(Cl)cc1
inactive: DU-145 prostate 99.2% | K-562 leukemia 88.8% | MALME-3M melanoma 99.2% | MDA-MB-231 breast 79.5% | RXF 393 renal 116% | SF-268 CNS 99.3% | SF-295 CNS 111% | SF-539 CNS 90.6% | UACC-257 melanoma 108% | M14 melanoma 79.6% | HCT-15 colon 107% | HT29 colon 99.8% | SNB-19 CNS 97.3% | U251 CNS 104% | PC-3 prostate 86.8% | SK-MEL-5 melanoma 99.6% | UACC-62 melanoma 83% | LOX IMVI melanoma 94.2% | SK-MEL-28 melanoma 100%

CCOC(=O)c1c(C)nc2c(c1N)CC(=O)N2Cc1ccc(F)cc1
inactive: DU-145 prostate 100% | K-562 leukemia 93.3% | MALME-3M melanoma 116% | MDA-MB-231 breast 97.9% | RXF 393 renal 101% | SF-268 CNS 96.4% | SF-295 CNS 95.3% | SF-539 CNS 92.9% | UACC-257 melanoma 96% | M14 melanoma 94.8% | HCT-15 colon 95.9% | HT29 colon 90% | SNB-19 CNS 97.1% | U251 CNS 91.2% | PC-3 prostate 80% | SK-MEL-5 melanoma 92.9% | UACC-62 melanoma 90.1% | LOX IMVI melanoma 93.5% | SK-MEL-28 melanoma 111%

CN(C)CCN1CCN(c2ncccc2C2Nc3ccccc3-n3cccc32)CC1 (centres undefined)
inactive: DU-145 prostate 110% | K-562 leukemia 89.4% | MALME-3M melanoma 106% | MDA-MB-231 breast 93.6% | RXF 393 renal 101% | SF-268 CNS 92.3% | SF-295 CNS 103% | SF-539 CNS 101% | UACC-257 melanoma 101% | M14 melanoma 106% | HCT-15 colon 101% | HT29 colon 101% | SNB-19 CNS 106% | U251 CNS 105% | PC-3 prostate 102% | SK-MEL-5 melanoma 104% | UACC-62 melanoma 105% | LOX IMVI melanoma 99.9% | SK-MEL-28 melanoma 105%

CC(=O)CC(c1ccccc1)c1c(C)[nH]c2ccccc12 (centres undefined)
inactive: DU-145 prostate 110% | K-562 leukemia 87.2% | MALME-3M melanoma 100% | MDA-MB-231 breast 103% | RXF 393 renal 104% | SF-268 CNS 94.8% | SF-295 CNS 102% | SF-539 CNS 93.4% | UACC-257 melanoma 94.8% | M14 melanoma 94.4% | HCT-15 colon 97.5% | HT29 colon 103% | SNB-19 CNS 93.2% | U251 CNS 105% | PC-3 prostate 87.9% | SK-MEL-5 melanoma 99.3% | UACC-62 melanoma 86.7% | LOX IMVI melanoma 90.5% | SK-MEL-28 melanoma 102%

Cc1cc(=O)oc2cc(OC(=O)N3CCN(C)CC3)ccc12
inactive: DU-145 prostate 110% | K-562 leukemia 90.3% | MALME-3M melanoma 103% | MDA-MB-231 breast 104% | RXF 393 renal 121% | SF-268 CNS 101% | SF-295 CNS 104% | SF-539 CNS 96.3% | UACC-257 melanoma 106% | M14 melanoma 95.5% | HCT-15 colon 99.4% | HT29 colon 114% | SNB-19 CNS 100% | U251 CNS 107% | PC-3 prostate 96.7% | SK-MEL-5 melanoma 102% | UACC-62 melanoma 97.6% | LOX IMVI melanoma 95.1% | SK-MEL-28 melanoma 101%

c1ccc2c(-c3nc(-c4c[nH]c5ccncc45)cs3)c[nH]c2c1
active: K-562 leukemia -32% | MALME-3M melanoma -48.8% | M14 melanoma -69.7% | HCT-15 colon 6% | HT29 colon 2.05% | LOX IMVI melanoma -76% | SK-MEL-28 melanoma -89.8%
inactive: DU-145 prostate 44.5% | MDA-MB-231 breast 12.7% | RXF 393 renal 74.9% | SF-268 CNS 68.5% | SF-295 CNS 50.2% | SF-539 CNS 53% | UACC-257 melanoma 96.1% | SNB-75 CNS 57.6% | SNB-19 CNS 86.5% | PC-3 prostate 46.7% | SK-MEL-5 melanoma 51.1% | UACC-62 melanoma 87.1%

O=c1ccc(N=Nc2ccc([N+](=O)[O-])cc2)ccc1O
active: SK-MEL-5 melanoma 9.1% | LOX IMVI melanoma 3.95%
inactive: DU-145 prostate 38.4% | K-562 leukemia 13.7% | MALME-3M melanoma 22.9% | MDA-MB-231 breast 13.9% | RXF 393 renal 46% | SF-268 CNS 23.2% | SF-295 CNS 12.6% | SF-539 CNS 16.7% | UACC-257 melanoma 21.9% | M14 melanoma 44.6% | HCT-15 colon 13.2% | HT29 colon 25.9% | SNB-19 CNS 19% | U251 CNS 17.4% | PC-3 prostate 34.2% | UACC-62 melanoma 15.2% | SK-MEL-28 melanoma 41.1%

OC(c1ccccc1)C(NC(Cc1ccccc1)c1ccccc1)c1ccccc1 (centres undefined)
inactive: DU-145 prostate 98.7% | K-562 leukemia 82.5% | MALME-3M melanoma 91.9% | MDA-MB-231 breast 78.7% | RXF 393 renal 102% | SF-268 CNS 86.8% | SF-295 CNS 93.1% | SF-539 CNS 96.7% | UACC-257 melanoma 91.6% | M14 melanoma 91.8% | HCT-15 colon 89.2% | HT29 colon 71.3% | SNB-19 CNS 87.6% | U251 CNS 86.4% | PC-3 prostate 80.5% | SK-MEL-5 melanoma 94.6% | UACC-62 melanoma 69.4% | LOX IMVI melanoma 89.2% | SK-MEL-28 melanoma 97.8%

Cc1[nH]c(C(=O)Nc2ccc(C(=O)NCCN)cc2OC(C)C)c(Cl)c1Cl
active: K-562 leukemia -19.3% | MDA-MB-231 breast -27% | SF-539 CNS -22.3% | M14 melanoma -31.1% | HT29 colon 2.87% | U251 CNS -21.4% | LOX IMVI melanoma -95.1%
inactive: DU-145 prostate 33.8% | MALME-3M melanoma 63.3% | RXF 393 renal 83.5% | SF-268 CNS 68.1% | SF-295 CNS 89.7% | UACC-257 melanoma 105% | HCT-15 colon 34.3% | SNB-19 CNS 52% | PC-3 prostate 45% | SK-MEL-5 melanoma 71.2% | UACC-62 melanoma 84% | SK-MEL-28 melanoma 70.9%
